These results are taken from PubChem BioAssay (Tox21).

Assay [1] in a line: Nuclear factor erythroid 2-related factor 2/antioxidant responsive element (Nrf2/ARE) small molecule agonists: qHTS cell viability counter screen in human keratinocytes (AID 1919968; active = well fitted cell-killing curve with a large enough effect in the repeat runs; note: nearly all actives have a fitted effect of over 55% in size). In outline:
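Cells of the KeratinoSens line were plated at 1,500 per well and left for 5 h before compound transfer from DMSO stocks. After a 23 h incubation (37 C, 5% CO2), CellTiter-Fluor was added. Signal was taken as fluorescence intensity 1 h later.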

The nature of assay [2]: Nuclear factor erythroid 2-related factor 2/antioxidant responsive element (Nrf2/ARE) small molecule agonists: luciferase reporter gene qHTS assay in human keratinocytes (AID 1919969). Note: nearly all actives have a fitted effect of over 35% in size. Note: potency is the fitted concentration of half-maximal effect.
Assay [3] concerns the target Gonadotropin-releasing hormone receptor (Homo sapiens) (UniProt P30968). Nature of the assay: Human gonadotropin-releasing hormone receptor (GnRHR) small molecule agonists, calcium flux assay in GnRHR-HEK293 cells (AID 1920063). Note: nearly all actives have a fitted effect of over 35% in size. In outline:
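Compounds dissolved in DMSO are pin-transferred onto dye-loaded GnRHR-HEK293 cells, which were seeded 18 h before at 37 C/5% CO2. Calcium signal is read as fluorescence intensity at 1 s intervals for 3 min.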
In general terms: Calcium flux is commonly read through the fluorescence of an indicator in the cells.

Assay [4] can be described thus: G protein-coupled receptor (GPCR) small molecule agonists, calcium flux assay: HEK293 wild type cell line counter screen (AID 1920065). Summed up:
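Tox21 10K compounds, 15 concentrations each in triplicate, pin-transferred in DMSO onto dye-loaded cells; kinetic read at 480/540 nm for 3 min, 1 s intervals.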

Assay [5] in a line: p53 small molecule agonists, cell-based qHTS assay with human liver microsomes: qHTS cell viability counter screen (AID 1963579). Note: nearly all actives have a fitted effect of over 45% in size. In outline: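 Metabolic activation used human liver microsomes and NADPH, both 0.5 mg/mL final, over 16 hours at 37 C on p53RE-bla cells (4,000/well). Cytotoxicity measured by CellTiter-Glo luminescence, 30 min at room temperature.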
Assay [6] is described as follows: p53 small molecule agonists, cell-based qHTS assay with rat liver microsomes: qHTS cell viability counter screen (AID 1963580). Note: nearly all actives have a fitted effect of over 45% in size. In outline:
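After the beta-lactamase ratio was read, CellTiter-Glo was added to the same wells and luminescence measured at 30 min; cells had been treated 16 h at 37 C with compounds, rat liver microsomes and NADPH (0.5 mg/mL final each).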
(In general: Quantitative high-throughput screening tests each substance at several concentrations.)

Assay [7] in a line: p53 small molecule agonists, cell-based qHTS assay: qHTS cell viability counter screen (AID 1963581). Note: nearly all actives have a fitted effect of over 45% in size. Summed up:
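ATP content measured by luminescence in HCT-116 p53RE-bla cells treated 16 h at 37 C, same wells as the reporter screen.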

Assay [8] addresses 5-hydroxytryptamine receptor 2A (Homo sapiens) (UniProt P28223). Nature of the assay: 5-hydroxytryptamine receptor 2A (HTR2A) small molecule antagonists, cell-based qHTS assay (AID 1963586). Note: nearly all actives have a fitted effect of over 45% in size. In outline:
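CHO cells stably expressing human HTR2A were plated for 18 h at 37 C, then loaded with calcium dye for 1 h. Compounds were preincubated 5 min at room temperature before DOI (4 nM solution) was added. Kinetic fluorescence was read for 3 min.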

For assay [9] the target is unchanged. Nature of the assay: 5-hydroxytryptamine receptor 2A (HTR2A) small molecule agonists, cell-based qHTS assay (AID 1963587). Note: nearly all actives have a fitted effect of over 30% in size. Summed up: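 CHO cells stably expressing human HTR2A, plated 18 h, loaded with calcium dye 1 h at 37 C. Agonist mode: compounds added and intracellular calcium fluorescence recorded kinetically for 2 min at 1 sec intervals.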
Assay [10] has as its target Muscarinic acetylcholine receptor M1 (Homo sapiens) (UniProt P11229). The assay can be described thus: Cholinergic receptor muscarinic 1 (CHRM1) small molecule antagonists, cell-based qHTS assay (AID 1963588). Note: nearly all actives have a fitted effect of over 40% in size. Summed up:
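Compounds were tested at 15 concentrations in three independent runs. Dye-loaded CHRM1-CHO cells were exposed 5 min at room temperature before stimulation by acetylcholine added at 50nM. Intracellular calcium was read kinetically on FDSS for 3 min.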

The target is the same in assay [11]. Nature of the assay: Cholinergic receptor muscarinic 1 (CHRM1) small molecule agonists, cell-based qHTS assay (AID 1963589). Note: nearly all actives have a fitted effect of over 35% in size. Summed up: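 Homogeneous fluorescence calcium flux, agonist mode. Human M1-expressing CHO cells; compound dosed at 15 concentrations, three independent runs; signal sampled every 1 sec.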
A short description of assay [12]: cAMP Responsive Elements (CRE) small molecule agonists, cell-based qHTS assay (AID 1963590). In outline:
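HEK 293T cells stably bearing CRE-bla were plated at 2,000 cells per well and rested 18 h. Compounds, positive controls or DMSO were added for 3 h at 37 C. LiveBLAzer B/G substrate was then loaded for 2 h at room temperature.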

Assay [13] is described as follows: cAMP Responsive Elements (CRE) small molecule antagonists, cell-based qHTS assay (AID 1963591; active = well fitted inhibition curve with a large enough effect in the signal ratio in the repeat runs, not every such curve was filed as active; the % refers to the signal ratio). In outline:
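First, CRE-bla HEK293T cells settled 18 h at 37 C. Next, compound and 0.25 uM final NKH477 were applied for 3 h. Last, LiveBLAzer B/G substrate was loaded for 2 h at room temperature.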

The target in assay [14] is Beta-2 adrenergic receptor (Homo sapiens) (UniProt P07550). Nature of the assay: Adrenergic beta2 receptor (ADRB2) small molecule antagonists, cell-based qHTS assay (AID 1963592). Note: series mostly up to about 92 µM; nearly all actives have a fitted effect of over 50% in size. In outline:
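Assay format: CHO-ADRB2 cells, 18-20hr seeding at 37C/5% CO2, then compound plus 1nM isoproterenol agonist mix for 0.5hr RT. Homogeneous time-resolved fluorescence cAMP detection after 1hr, expressed as 665/615 nm ratio.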

The target in assay [15] is D(2) dopamine receptor (Homo sapiens) (UniProt P14416). Nature of the assay: Dopamine D2 receptor (DRD2) small molecule agonists, cell-based qHTS assay (AID 1963594). Note: nearly all actives have a fitted effect of over 35% in size. Summed up: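 HEK293 cells stably expressing human DRD2, pre-treated with PDE inhibitor Ro20-1724 (0.1 mM final) and compound 10 min at room temperature, then stimulated with NKH477 (200nM […]) for 30 min. cAMP read by HTRF (665/620 nm).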
D(2) dopamine receptor (Homo sapiens), sequence (P14416 whole entry, looked up): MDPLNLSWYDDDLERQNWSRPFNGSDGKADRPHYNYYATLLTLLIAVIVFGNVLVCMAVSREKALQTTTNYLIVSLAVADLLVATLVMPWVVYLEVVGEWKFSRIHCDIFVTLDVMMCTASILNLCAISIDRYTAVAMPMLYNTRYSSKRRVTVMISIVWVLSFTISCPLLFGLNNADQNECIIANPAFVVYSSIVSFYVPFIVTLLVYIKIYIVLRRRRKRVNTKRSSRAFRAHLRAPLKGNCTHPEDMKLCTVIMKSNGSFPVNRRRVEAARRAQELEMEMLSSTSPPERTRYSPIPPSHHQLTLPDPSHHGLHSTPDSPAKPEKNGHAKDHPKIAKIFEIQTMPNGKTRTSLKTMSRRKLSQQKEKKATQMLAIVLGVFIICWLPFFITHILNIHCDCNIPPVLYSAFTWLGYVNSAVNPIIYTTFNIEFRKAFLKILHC

Assay [16] in a line: p53 small molecule agonists, cell-based qHTS assay with rat liver microsomes (AID 1963578). In outline:
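Metabolic activation by rat liver microsomes and NADPH, each 0.5 mg/mL final, added right after compounds to p53RE-bla reporter cells (4,000/well, plated 5 h earlier). 16 h at 37 C, then LiveBLAzer substrate for 2 h at room temperature in the dark; fluorescence read-out.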

Assay [17] is described as follows: p53 small molecule agonists, cell-based qHTS assay (AID 1963582; active = well fitted activation curve with a large enough effect in the signal ratio in the repeat runs, not every such curve was filed as active; the % refers to the signal ratio). Summed up: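 16 h compound exposure (37 C) of p53 response element–bla cells, preceded by 5 h recovery at 37 C/5% CO2; read-out via LiveBLAzer B/G FRET substrate, 2 h RT, fluorescence intensity.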
The target in assay [18] is D(2) dopamine receptor (Homo sapiens) (UniProt P14416). The assay can be described thus: Dopamine D2 receptor (DRD2) small molecule antagonists, cell-based qHTS assay (AID 1963595; active = well fitted inhibition curve with a large enough effect in the signal ratio in the repeat runs, with a control signal flat; the % refers to the signal ratio). Summed up:
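HEK293 cells stably expressing DRD2, preincubated with 0.1 mM Ro20-1724 and compounds 10 min, were stimulated with 200 nM NKH477 plus 12 nM quinpirole for 30 min at room temperature; cAMP measured by HTRF (665/620 nm).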

A short description of assay [19]: p53 small molecule agonists, cell-based qHTS assay with human liver microsomes (AID 1963577).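 Note: p53 response element beta-lactamase reporter cells with liver microsomes plus NADPH.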 Summed up: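 With metabolic activation: human liver microsomes (0.5 mg/mL final) plus NADPH (0.5 mg/mL final) added alongside compounds to p53RE-bla cells; 16 h 37 C exposure; beta-lactamase read by LiveBLAzer fluorescence.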

Values joined by “and” are separate entries in the source; they are usually repeats but may differ in a detail not shown here. Identical values can stand only once. Records with an inconclusive call do not appear. Where a structure was tested more than once in an assay, its records may differ in their call. Active and inactive are the calls of the source. Unless noted, calls come from the whole dose curve.

Gonadotropin-releasing hormone receptor (Homo sapiens), sequence (P30968 whole entry, looked up): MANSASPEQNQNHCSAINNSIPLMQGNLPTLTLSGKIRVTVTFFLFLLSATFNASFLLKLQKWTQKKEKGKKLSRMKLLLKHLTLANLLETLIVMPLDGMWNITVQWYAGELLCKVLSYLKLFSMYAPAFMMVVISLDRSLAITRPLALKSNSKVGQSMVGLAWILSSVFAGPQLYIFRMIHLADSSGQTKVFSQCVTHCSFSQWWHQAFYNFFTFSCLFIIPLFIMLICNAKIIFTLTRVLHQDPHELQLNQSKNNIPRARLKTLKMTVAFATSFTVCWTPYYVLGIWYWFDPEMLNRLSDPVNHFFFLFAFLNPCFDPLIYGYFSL
5-hydroxytryptamine receptor 2A (Homo sapiens), sequence (P28223 whole entry, looked up): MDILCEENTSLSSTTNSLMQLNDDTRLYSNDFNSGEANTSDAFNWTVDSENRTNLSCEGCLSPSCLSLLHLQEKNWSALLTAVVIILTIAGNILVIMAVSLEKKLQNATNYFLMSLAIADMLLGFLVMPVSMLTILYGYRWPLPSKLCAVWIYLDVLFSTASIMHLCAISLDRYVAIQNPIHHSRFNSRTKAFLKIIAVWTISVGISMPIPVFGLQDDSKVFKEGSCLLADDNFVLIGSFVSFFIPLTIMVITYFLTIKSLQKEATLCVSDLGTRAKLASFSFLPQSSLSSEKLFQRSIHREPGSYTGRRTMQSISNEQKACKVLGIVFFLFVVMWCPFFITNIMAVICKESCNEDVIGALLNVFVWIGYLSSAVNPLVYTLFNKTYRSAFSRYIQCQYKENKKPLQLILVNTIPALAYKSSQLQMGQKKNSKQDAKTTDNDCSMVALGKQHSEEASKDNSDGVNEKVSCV
Muscarinic acetylcholine receptor M1 (Homo sapiens), sequence (P11229 whole entry, looked up): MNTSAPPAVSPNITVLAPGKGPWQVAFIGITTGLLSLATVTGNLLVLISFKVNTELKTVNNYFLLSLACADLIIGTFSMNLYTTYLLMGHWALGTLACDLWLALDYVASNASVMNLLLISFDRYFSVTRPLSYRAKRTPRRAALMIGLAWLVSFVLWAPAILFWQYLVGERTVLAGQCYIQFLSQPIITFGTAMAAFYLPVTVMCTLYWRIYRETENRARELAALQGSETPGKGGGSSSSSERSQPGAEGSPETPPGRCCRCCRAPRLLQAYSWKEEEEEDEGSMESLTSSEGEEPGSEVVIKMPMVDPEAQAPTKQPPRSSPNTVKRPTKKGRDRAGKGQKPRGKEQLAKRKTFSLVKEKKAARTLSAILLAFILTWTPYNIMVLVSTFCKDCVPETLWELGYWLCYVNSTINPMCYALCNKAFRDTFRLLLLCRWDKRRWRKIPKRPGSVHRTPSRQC
Beta-2 adrenergic receptor (Homo sapiens), sequence (P07550 whole entry, looked up): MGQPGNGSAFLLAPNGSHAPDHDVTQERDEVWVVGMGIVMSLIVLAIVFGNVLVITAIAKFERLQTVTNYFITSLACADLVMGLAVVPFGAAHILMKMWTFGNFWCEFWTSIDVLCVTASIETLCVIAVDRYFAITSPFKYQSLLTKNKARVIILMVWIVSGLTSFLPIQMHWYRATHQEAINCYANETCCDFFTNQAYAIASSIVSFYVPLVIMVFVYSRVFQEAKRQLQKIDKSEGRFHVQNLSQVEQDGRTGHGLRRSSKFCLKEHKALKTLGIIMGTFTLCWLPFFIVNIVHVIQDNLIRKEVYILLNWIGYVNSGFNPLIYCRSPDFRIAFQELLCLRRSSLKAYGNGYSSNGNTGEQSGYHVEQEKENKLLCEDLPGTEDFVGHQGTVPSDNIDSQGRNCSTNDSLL

`CCC[N+]1(C)CCCCC1`: the Potency result in assay [1], in [2], in assay [3], in assay [4], in assay [5] and in assay [6] was “inactive” throughout. For the same molecule, the Potency entry in [7], in [8], in assay [9], in [10], in assay [11] and in [12] was “inactive” each time. Further, the Potency result in [13], in [14] and in assay [15] was “inactive” in each case.
Turning to `O=c1[nH]c(=O)[nH]c(=O)[nH]1`, the Potency result in assay [1], in assay [2], in assay [3], in assay [4], in [16] and in assay [5] was “inactive” throughout. Further, the Potency entry in assay [6], in assay [7], in [17], in assay [9], in assay [10] and in assay [11] was “inactive” each time. The Potency result in assay [12], in [13] and in assay [14] was “inactive” each time.
Regarding `O=C(NC(=O)c1ccccc1Cl)Nc1ccc(OC(F)(F)F)cc1`, the Potency result in assay [1], in assay [2], in assay [3], in assay [4], in assay [16] and in assay [5] was “inactive” throughout. In addition, the Potency entry in assay [6], in assay [7], in assay [17], in assay [8], in assay [9] and in assay [10] was “inactive” in each case. The Potency entry in assay [11], in assay [12], in [13], in assay [14] and in assay [15] was “inactive” each time.
On to `C[C@]12CCC(=O)C=C1CC[C@@H]1[C@@H]2CC[C@]2(C)C(=O)CC[C@@H]12`, for which the Potency entry in [1], in assay [2], in [3], in assay [4], in [16] and in assay [5] was “inactive” throughout. The Potency entry in assay [6], in assay [7], in assay [17], in assay [8], in assay [9] and in [10] was “inactive” each time. Further, the Potency entry in [11], in [14], in assay [15] and in assay [18] was “inactive” throughout.
On to `COC(=O)c1sccc1S(=O)(=O)NC(=O)Nc1nc(C)nc(OC)n1`, for which the Potency result in [1], in [2], in assay [3], in assay [4], in assay [19] and in assay [16] was “inactive” in each case. The Potency result in [5], in assay [6], in [7], in assay [17], in assay [8] and in assay [9] was “inactive” each time. For the same molecule, the Potency entry in assay [10], in assay [12], in [13], in assay [15] and in [18] was “inactive” in each case.
With `O=S(=O)(c1ccc(Cl)cc1)c1cc(Cl)c(Cl)cc1Cl`, the Potency entry in assay [1], in assay [3], in [4], in assay [19], in assay [16] and in [5] was “inactive” each time. Further, the Potency result in assay [6], in [7], in [8], in assay [9], in assay [10] and in [11] was “inactive” each time. In addition, the Potency entry in assay [12], in [13], in assay [14], in assay [15] and in [18] was “inactive” in each case. For the same molecule, the Potency in [2] was 48.5 µM (active).
As to `COP(=S)(OC)SCN1C(=O)c2ccccc2C1=O`, the Potency entry in [1], in assay [3], in assay [4], in assay [5], in [6] and in assay [7] was “inactive” each time. Further, the Potency result in assay [17], in assay [8], in assay [9], in [10], in [11] and in [12] was “inactive” throughout. Further, the Potency entry in [13] and in assay [18] was “inactive” in each case. Besides, the Potency in assay [2] was 61.6 µM (active) and 68.6 µM (active) and inactive.
